A number with no mark means an inactive call. Results filed as inconclusive are left out. A call without a number means that no potency is given here. Active and inactive are the calls of the source. The call rests on the fitted dose curve.
Tests used:
[1] = target: Acetylcholinesterase (Homo sapiens) (UniProt P22303); test: Acetylcholinesterase (AChE) small molecule antagonists: colormetric cell-based qHTS assay (AID 1347395); further: nearly all actives have a fitted effect of over 30% in size; further: potency means the concentration at half of the fitted maximal effect
Sequence of Acetylcholinesterase (Homo sapiens) (P22303 whole entry, looked up): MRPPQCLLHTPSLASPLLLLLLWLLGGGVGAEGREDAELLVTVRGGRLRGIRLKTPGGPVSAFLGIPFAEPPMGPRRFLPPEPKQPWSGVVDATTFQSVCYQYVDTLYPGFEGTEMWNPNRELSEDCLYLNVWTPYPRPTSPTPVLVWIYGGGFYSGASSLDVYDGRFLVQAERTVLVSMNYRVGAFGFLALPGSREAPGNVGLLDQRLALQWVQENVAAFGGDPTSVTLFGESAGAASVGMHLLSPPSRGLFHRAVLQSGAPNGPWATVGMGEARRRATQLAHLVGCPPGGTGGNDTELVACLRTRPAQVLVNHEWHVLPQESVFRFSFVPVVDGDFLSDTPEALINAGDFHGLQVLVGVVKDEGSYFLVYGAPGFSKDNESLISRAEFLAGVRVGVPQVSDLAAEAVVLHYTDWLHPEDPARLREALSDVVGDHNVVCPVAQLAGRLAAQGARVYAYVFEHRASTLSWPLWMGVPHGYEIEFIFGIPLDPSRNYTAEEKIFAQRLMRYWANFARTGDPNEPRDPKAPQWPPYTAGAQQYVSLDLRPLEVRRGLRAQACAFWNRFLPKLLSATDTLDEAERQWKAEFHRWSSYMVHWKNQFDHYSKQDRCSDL
How it was run: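 Neuroblastoma line SH-SY5Y supplied the enzyme; cells were preincubated with compound for 30 min at 37 C and 5% CO2. Acetylthiocholine with DTNB was then added for 90 min at 37 C, and thiocholine was measured by colour.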

[2] = target: Acetylcholinesterase (Homo sapiens) (UniProt P22303); test: Acetylcholinesterase (AChE) small molecule antagonists: enzyme-based qHTS assay (AID 1347397); conditions: Potency: AChE enzyme activity inhibition; outcome: AChE enzyme activity inhibition; further: nearly all actives have a fitted effect of over 55% in size
How it was run: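 Absorbance-based detection of thiocholine with DTNB served as the read-out. Recombinant human AChE was exposed to compound for 30 min at RT before a 10 min RT incubation with acetylthiocholine.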

[3] = target: Acetylcholinesterase (Homo sapiens) (UniProt P22303); test: Acetylcholinesterase (AChE) small molecule antagonists: fluorescence cell-based qHTS assay (AID 1347398); conditions: Potency: AChE activity; outcome: AChE activity; further: nearly all actives have a fitted effect of over 50% in size
How it was run: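 Fluorimetric cell-based assay: intact SH-SY5Y cells, 30 min compound preincubation at 37 C, acetylthiocholine substrate with thiol probe Thiolite Green, 40 min RT development, fluorescence 490/520 nm.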

[4] = target: Acetylcholinesterase (Homo sapiens) (UniProt P22303); test: Acetylcholinesterase (AChE) small molecule antagonists: enzyme-based qHTS assay with human liver microsomes (AID 1347399); conditions: Potency: qHTS inhibition; outcome: qHTS inhibition; further: nearly all actives have a fitted effect of over 60% in size
How it was run: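 Recombinant human AChE (50 mU/mL in the enzyme mix) and human liver microsomes (0.25 mg/mL final) were preincubated with compound and NADPH (0.25 mg/mL final) for 30 min at 37 C. Acetylthiocholine/DTNB was then added; thiocholine was read colorimetrically after 10 min at room temperature.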

Structure (SMILES) | Potency [1] | Potency [2] | Potency [3] | Potency [4] | activity, negative = inhibition [1] | activity change, negative = inhibition [2] | activity change, negative = inhibition [3] | activity change, negative = inhibition [4]
CCOC(=O)Cn1cccc1-c1nc(-c2ccc(OC)cc2)c(-c2ccc(OC)cc2)s1 | inactive | inactive | inactive | inactive |  |  |  | 
COc1ccc(OC)cc1 | inactive | inactive | inactive | inactive |  |  |  | 
C[C@H]1C[C@H](O)c2ccsc2S1(=O)=O | inactive | inactive | inactive | inactive |  |  |  | 
Nc1ncn([C@H]2C[C@H](O)[C@@H](CO)O2)c(=O)n1 | inactive | inactive | inactive | inactive |  |  |  | 
C/C(=C(\CCO)SS/C(CCO)=C(\C)N(C=O)Cc1cnc(C)nc1N)N(C=O)Cc1cnc(C)nc1N | inactive | inactive | inactive | inactive |  |  |  | 
COc1cccc(CCc2ccccc2OCC(CN(C)C)OC(=O)CCC(=O)O)c1 (stereo not given) | inactive | inactive | inactive | inactive |  |  |  | 
CCOC(=O)O[C@]1(C(=O)OCCl)CC[C@H]2[C@@H]3CCC4=CC(=O)C=C[C@]4(C)[C@H]3[C@@H](O)C[C@@]21C | inactive | inactive | inactive | inactive |  |  |  | 
O=c1cc[nH]cc1 | inactive | inactive | inactive | inactive |  |  |  | 
CCOCOCC | inactive | inactive | inactive | inactive |  |  |  | 
Cc1ccc(S(=O)(=O)NC(=O)NC2CCCC2)cc1 | inactive | inactive | inactive | inactive |  |  |  | 
O=C(O)c1ccc(S(=O)(=O)N(Cl)Cl)cc1 | inactive | inactive | inactive | inactive |  |  |  | 
CCN(Cc1cccnc1)C(=O)c1cccc(Cl)c1[C@]1(C)C(=O)N(Cc2ccc(OC)cc2OC)c2ccc(Cl)cc21 | inactive | inactive | inactive | inactive |  |  |  | 
COC(=O)c1cc(Cl)ccc1NS(=O)(=O)C(F)(F)F | inactive | inactive | inactive | inactive |  |  |  | 
CCCCC[C@H](O)/C=C/[C@H]1[C@H](O)CC(=O)[C@@H]1C/C=C\CCCC(=O)O | inactive | inactive | inactive | inactive |  |  |  | 
CNC1CCCN(c2c(F)cc3c(=O)c(C(=O)O)cn(C4CC4)c3c2OC)C1 (stereo not given) | inactive | inactive | inactive | inactive |  |  |  | 
Brc1cc(Oc2cc(Br)c(Br)c(Br)c2Br)c(Br)c(Br)c1Br | inactive | inactive | inactive | inactive |  |  |  | 
NC(=S)Nc1cccc2ccccc12 |  |  |  |  | -0.35% [at 10.5 µM] | -0.679% [at 10.5 µM] | -3.97% [at 10.5 µM] | 0.729% [at 10.5 µM]
O=C(Nc1cccc(Cl)c1)OCC#CCCl | inactive | inactive | inactive | inactive |  |  |  | 
CCN(CCC#N)c1ccc(N=Nc2ccc([N+](=O)[O-])cc2)cc1 | inactive | inactive | inactive | inactive |  |  |  | 
CCCC/C=C\CCCCCCCCCC=O | inactive | inactive | inactive | inactive |  |  |  | 

Structure (SMILES) | Potency [1] | Potency [2] | Potency [3] | Potency [4] | activity, negative = inhibition [1] | activity change, negative = inhibition [2] | activity change, negative = inhibition [3] | activity change, negative = inhibition [4]
Cc1ccc2c(c1)C(=O)OC2=O | inactive | inactive | inactive | inactive |  |  |  | 
Cc1c(C(=O)O)c(O)cc2c1C(=O)c1c(O)c([C@@H]3O[C@H](CO)[C@@H](O)[C@H](O)[C@H]3O)c(O)c(O)c1C2=O | inactive | inactive | inactive | inactive |  |  |  | 
CCCCOC(=O)c1ccc(N)cc1 | inactive | inactive | inactive | inactive |  |  |  | 
CC(C)(C)N | inactive | inactive | inactive | inactive |  |  |  | 
CN1CCC[C@H]1c1cccnc1 | inactive | inactive | inactive | inactive |  |  |  | 
CCN(CC)C(=O)C1CN2CCc3cc(OC)c(OC)cc3C2CC1OC(C)=O (stereo not given) | inactive | inactive | inactive | inactive |  |  |  | 
CCCCCCOc1ccc(O)cc1 | inactive | inactive | inactive | inactive |  |  |  | 
Cc1cc2c(cc1S(N)(=O)=O)S(=O)(=O)CCC2 | 17.4 µM (active) | inactive | inactive | inactive |  |  |  | 
CCC(=O)c1cccc(Cl)c1 | inactive | inactive | inactive | inactive |  |  |  | 
COc1cc2ncnc(Nc3cccc(Cl)c3)c2cc1OC |  |  |  |  | 5.54% [at 23.6 µM] | -0.138% [at 23.6 µM] | 1.23% [at 23.8 µM] | 1.05% [at 23.6 µM]
Cc1ccc(C)c(C)c1 | inactive | inactive | inactive | inactive |  |  |  | 
O=C(c1ccc2c(c1)C(=O)OC2=O)c1ccc2c(c1)C(=O)OC2=O | inactive | inactive | inactive | inactive |  |  |  | 
Cc1c(C)c2c(c(C)c1OC(=O)c1cccnc1)CC[C@@](C)(CCC[C@H](C)CCC[C@H](C)CCCC(C)C)O2 | inactive | inactive | inactive | inactive |  |  |  | 
CO/N=C(/C(=O)N[C@@H]1C(=O)N2C(C(=O)O)=C(Cn3nnc(C)n3)CS[C@H]12)c1csc(N)n1 | inactive | inactive | inactive | inactive |  |  |  | 
CN(CCOc1ccc(CC2SC(=O)NC2=O)cc1)c1ccccn1 (stereo not given) | inactive | inactive | inactive | inactive |  |  |  | 
O=C1OC2(c3ccc(O)cc3Oc3cc(O)ccc32)c2ccccc21 | inactive | inactive | inactive | inactive |  |  |  | 
CCN(CC)CCOC(=O)C(c1ccccc1)C1CCCCC1 (stereo not given) | inactive | inactive | inactive | inactive |  |  |  | 
CC/C=C1/OC(=O)c2ccccc21 | inactive | inactive | inactive | inactive |  |  |  | 
C=CCOC(=O)C(=C)C | inactive | inactive | inactive | inactive |  |  |  | 
C/C=C(\C)C=O | inactive | inactive | inactive | inactive |  |  |  | 

Structure (SMILES) | Potency [1] | Potency [2] | Potency [3] | Potency [4] | activity, negative = inhibition [1] | activity change, negative = inhibition [2] | activity change, negative = inhibition [3] | activity change, negative = inhibition [4]
CCCCCCCCCCCCc1ccccc1 | inactive | inactive | inactive | inactive |  |  |  | 
CC1=CC(=C(c2ccc(N)cc2)c2ccc(N)cc2)C=CC1=N |  |  |  |  | 0.517% [at 10.5 µM] | 0.534% [at 10.5 µM] | -4.07% [at 10.5 µM] | 0.485% [at 10.5 µM]
CCCCOCCO | inactive | inactive | inactive | inactive |  |  |  | 
CN(C)CCCN(C)C |  |  |  |  | 3.16% [at 10.5 µM] | 0.096% [at 10.5 µM] | 0.828% [at 10.5 µM] | 0.146% [at 10.5 µM]
Cc1cc(C2CCCCC2)n(O)c(=O)c1 | inactive | inactive | inactive | inactive |  |  |  | 
Nc1nccs1 | inactive | inactive | inactive | inactive |  |  |  | 
Nc1ccccc1N | inactive | inactive | inactive | inactive |  |  |  | 
CCC(C)c1cc([N+](=O)[O-])cc([N+](=O)[O-])c1OC(=O)OC(C)C (stereo not given) | inactive | inactive | inactive | inactive |  |  |  | 
C=C(C)C(=O)OCCOP(=O)(O)OCCOC(=O)C(=C)C | inactive | inactive | inactive | inactive |  |  |  | 
COc1cc2[nH]c(=O)[nH]c(=O)c2cc1OC | inactive | inactive | inactive | inactive |  |  |  | 
O=Nc1ccc(O)cc1 | inactive | inactive | inactive | inactive |  |  |  | 
C#C[C@]1(O)CC[C@H]2[C@@H]3CCc4cc(O)ccc4[C@H]3CC[C@@]21C | inactive | inactive | inactive | inactive |  |  |  | 
O=[N+]([O-])c1ccccc1CCO | inactive | inactive | inactive | inactive |  |  |  | 
C=C[C@H]1CN2CC[C@H]1C[C@H]2[C@H](O)c1ccnc2ccc(OC)cc12 | inactive | inactive | inactive | inactive |  |  |  | 
O=C1[C@H](CC[C@H](O)c2ccc(F)cc2)[C@@H](c2ccc(O)cc2)N1c1ccc(F)cc1 | inactive | inactive | inactive | inactive |  |  |  | 
CCCCCOC(=O)Nc1nc(=O)n([C@@H]2O[C@H](C)[C@@H](O)[C@H]2O)cc1F | inactive | inactive | inactive | inactive |  |  |  | 
CCCCCCCC/C=C\CCCCCCCC(=O)NCc1ccc(O)c(OC)c1 | inactive | inactive | inactive | inactive |  |  |  | 
CC(=O)Oc1ccccc1C(=O)Nc1ncc([N+](=O)[O-])s1 | inactive | inactive | inactive | inactive |  |  |  | 
C[C@]12C=CC(=O)C=C1[C@@H](F)C[C@@H]1[C@@H]2[C@@H](O)C[C@@]2(C)[C@H]1CC[C@]2(O)C(=O)CO | inactive | inactive | inactive | inactive |  |  |  | 
C=CC(C)(O)CC/C=C(/C)CCC=C(C)C (stereo not given) | inactive | inactive | inactive | inactive |  |  |  | 

From PubChem BioAssay (Tox21)
